The text below walks through data of PubChem BioAssay (NCI).

The structures appear in SMILES notation. About 79,000 compounds went through this panel and 15% of them were active in at least one assay; those are over-represented in the sample as a whole. A number with no mark means an inactive call. The source made the active and inactive calls. Cut-off read from the data, not from the text of the source: active = growth inhibition above about 70%; inactive = the rest.

The experiment is described as follows: NCI Yeast Anticancer Drug Screen. Data for the rad50 strain (AID 155).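 Note: 0% = growth of vehicle-only cultures of the same strain.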 Conditions: S. cerevisiae rad50 strain growth inhibition; at 50.0 µM; active compounds read high. In short, it runs like this:
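Cells are treated with compound, grown, and their growth is then scored against vehicle-only cultures of the same repair-deficient yeast strain.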
For the compound `CC(C)(C)C1CCC(O)(CSc2ccccc2)CC1` (stereo not given), the growth inhibition is 6.7%.
Take `Cc1cc(C)c(C(=O)CC(C)C)c(C)c1`: the growth inhibition is -8.15%.
`CCc1ccc(/C(C#N)=C/c2ccccc2Cl)cc1`: the growth inhibition was 21.9%.
Consider `CN(C)CCN1CCc2c([nH]c3ccccc23)C1c1cccnc1` (stereo not given), for which the growth inhibition was -55.6%.
In the case of `CNc1ncnc2c1c(C(N)=S)cn2C1OC(CO)C(O)C1O` (stereo not given), the growth inhibition is 0.1%.
For the compound `CC(=O)Nc1ccc(N(C)C)cc1Cl`, the growth inhibition is -24.6%.
Next, `O=C(Nc1ccccc1)c1ccc(I)cc1`: 7.05%; `CCCCCCCCCC(=O)N/N=C\c1cccc2ccccc12`: 0.15%; `O=C(O)c1cc(O)c(C(=O)O)cc1O`: -3.2%.
Next, `COc1ccc2[nH]c(C(F)(F)F)cc(=O)c2c1`: 9.4%; `CCCCN=Cc1ccc(Cl)cc1`: -2.65%.
Take `O=C1c2ccccc2C(=O)N1C/C(Cl)=C/Cl`: the growth inhibition was -21.9%.
With `CCCCCCCCCCCCCCCCN=C1C=Cc2ccccc2C1=NCCCCCCCCCCCCCCCC`, the growth inhibition is -0.45%.
Turning to `CC(=O)OC1=C(C)C2=C3OC(=O)C(C)=C3CC[C@@]2(C)CC1`, the growth inhibition is 3.7%.
Turning to `O=C(CCC(=O)OCC1CCCO1)OCC1CCCO1` (stereo not given), the growth inhibition is 1.15%.
As for `C=CCCCC(C#N)c1ccc2c(c1)OCO2` (stereo not given), the growth inhibition was -3.25%.
As to `CCCCOc1cc(C(=O)O)ccc1[N+](=O)[O-]`, the growth inhibition is -10.7%.
As to `CSC(=Nc1ccc([N+](=O)[O-])cc1C#N)NC(=O)c1ccccc1`, the growth inhibition is -28.2%.
As for `Cc1ccc2[nH]c(=O)cc(C)c2c1`, the growth inhibition is 15.2%.
Next, `COc1ccc(C(O)(CCN2CCOCC2)c2ccc3c(c2)OCO3)cc1` (stereo not given): -8.4%; `CCN(CC)c1ccc(N=C2C=C(C(=O)Nc3ccc(C(=O)O)cc3)C(=O)c3ccccc32)c(C)c1`: -10.2%; `NNC(=O)c1cccc2c1Oc1ccccc1S2`: 21.5%.
Next, `O=C(NN=C1c2ccccc2-c2ccccc21)C(F)(F)F`: 87% (active); `O=C1CC23CC(=O)CC2(C1)c1ccccc1C3=O` (stereo not given): 11.1%; `CSC(=NNC(N)=O)SC`: 4.4%.
Take `CC(=O)N(CCCc1ccccc1)C(C)(C)C`: the growth inhibition is 5.95%.
In the case of `O=C(NC1C2CC3CC(C2)CC1C3)c1cc(/C=C/c2ccccc2)[nH]c(=S)n1` (stereo not given), the growth inhibition was 15.1%.
As for `CCOC(=O)Cc1ccc2c(c1)sc1nc(-c3ccc(OC)cc3)cn12`, the growth inhibition is 38.8%.
In the case of `CN(C)CCN1CC2C3CCCCC3=C3CCCCC3C2C1` (stereo not given), the growth inhibition is -0.45%.
Take `CNC(C)C#N` (stereo not given): the growth inhibition is -17.7%.
The value for `Nc1c(Cl)cnn2nnnc12` was -7.5%.
As for `CSCCNC(=O)CS(=O)(=O)c1ccc(N)cc1`, the growth inhibition is -10.3%.
`N#CCCS(=O)(=O)O`: the growth inhibition was 29.1%.
Consider `COCCNc1ccc([N+](=O)[O-])cc1[N+](=O)[O-]`, for which the growth inhibition is 1.85%.
Regarding `FC(F)(F)c1cccc(N=Cc2ccc(C=Nc3cccc(C(F)(F)F)c3)cc2)c1`, the growth inhibition was 10.4%.
In the case of `CO[C@@H]1C[C@H]2[C@@H]3CC[C@H]([C@H](C)COC(C)=O)[C@@]3(C)CC[C@@H]2[C@@]2(C)CC[C@H]3C[C@]312`, the growth inhibition is -4.65%.
In the case of `CCCCC(C=O)(CC)CCC#N` (stereo not given), the growth inhibition is 45.1%.
In the case of `CCCCCC(=O)/C=C/Sc1n[nH]c(=O)[nH]c1=O`, the growth inhibition was 60.5%.
On to `CC(=O)c1nc2ccccc2n1CC(=O)c1ccc([N+](=O)[O-])cc1`, for which the growth inhibition is -0.65%.
The value for `CCOC(=O)C(=O)C1CC(c2ccccc2)=NNC1=O` (stereo not given) was 23%.
